In PubChem BioAssay (NCATS):
Where “and” joins values, the source holds several entries; their conditions need not be identical. Identical values can stand only once. Inconclusive results are not listed. A call without a number means that no potency is given here. Calls of active or inactive are those of the source. The call rests on the fitted dose curve; in most records, active means well fitted curve in the direction sought with a large enough effect; inconclusive means small, poorly fitted or top-dose-only effect, or another doubt; inactive means no such curve, though single readings can be large; an effect the other way counts as inactive or inconclusive.

Legend:
[1] = qHTS of pediatric cancer cell lines to identify multiple opportunities for drug repurposing: Primary screen for NB1643 cells (AID 1347099); further: nearly all actives have a fitted effect of over 50% in size
Procedure, shortened: (§1)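 ATP-based luminescence (CellTiter-Glo) quantifies viability after a 48-hour exposure. Compounds are dosed across 8 or 11 final concentrations; DMSO and 2.3 µM bortezomib serve as controls.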

[2] = qHTS of pediatric cancer cell lines to identify multiple opportunities for drug repurposing: Primary screen for LAN-5 cells (AID 1347100)
Procedure, shortened: (§2)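 Cells (500-1,000/well) in growth media were settled 5 h at 37 degrees C, then given compounds for 48 h. Viability was read as CellTiter-Glo luminescence. Primary runs used MIPE at 11 points (0.78 nM-46 µM) and NPC at 8 points (0.59 nM-46 µM); follow-ups used 11 points.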

[3] = qHTS of pediatric cancer cell lines to identify multiple opportunities for drug repurposing: Primary screen for BT-12 cells (AID 1347101); further: nearly all actives have a fitted effect of over 25% in size
Procedure, shortened: (§3)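 Cells (500-1,000/well) rested 5 h, then received compounds for 48 h; metabolically active cells were measured by CellTiter-Glo luminescence. Final concentrations spanned up to 46 µM (MIPE, 11-point) or 0.59 nM-46 µM (NPC, 8-point) in primary screens, 11-point in follow-ups.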

[4] = qHTS of pediatric cancer cell lines to identify multiple opportunities for drug repurposing: Primary screen for Rh18 cells (AID 1347102); further: nearly all actives have a fitted effect of over 65% in size
Procedure, shortened: as §2

[5] = qHTS of pediatric cancer cell lines to identify multiple opportunities for drug repurposing: Primary screen for RD cells (AID 1347104); further: nearly all actives have a fitted effect of over 55% in size
Procedure, shortened: as §1

[6] = qHTS of pediatric cancer cell lines to identify multiple opportunities for drug repurposing: Primary screen for MG 63 (6-TG R) cells (AID 1347105); further: nearly all actives have a fitted effect of over 50% in size
Procedure, shortened: as §1

[7] = qHTS of pediatric cancer cell lines to identify multiple opportunities for drug repurposing: Primary screen for control Hh wild type fibroblast cells (AID 1347106); further: nearly all actives have a fitted effect of over 55% in size
Procedure, shortened: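 Viability after 48 h compound treatment at 37C, 500-1,000 cells/well, read as ATP luminescence with CellTiter-Glo. Primary screens used 11-point (MIPE, 0.78 nM-46 µM) or 8-point (NPC, 0.59 nM-46 µM) final concentrations; follow-up screens used 11-point dilutions.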

[8] = qHTS of pediatric cancer cell lines to identify multiple opportunities for drug repurposing: Primary screen for Rh30 cells (AID 1347107); further: nearly all actives have a fitted effect of over 75% in size
Procedure, shortened: as §2

[9] = qHTS of pediatric cancer cell lines to identify multiple opportunities for drug repurposing: Primary screen for Rh41 cells (AID 1347108); further: nearly all actives have a fitted effect of over 70% in size
Procedure, shortened: as §1

[10] = qHTS of pediatric cancer cell lines to identify multiple opportunities for drug repurposing: Primary screen for OHS-50 cells (AID 1347103); further: nearly all actives have a fitted effect of over 40% in size
Procedure, shortened: as §3
Potency means the concentration at half of the fitted maximal effect.

| Compound | Potency [1] | Potency [2] | Potency [3] | Potency [4] | Potency [5] | Potency [6] | Potency [7] | Potency [8] | Potency [9] | Potency [10] |
| --- | --- | --- | --- | --- | --- | --- | --- | --- | --- | --- |
| CCC(C)(C)c1ccc(CC(C)CN2C[C@@H](C)O[C@@H](C)C2)cc1 (stereo not given in full) | inactive | inactive | inactive | inactive | inactive | inactive | inactive | inactive | inactive |  |
| Nc1nc(=S)c2[nH]cnc2[nH]1 | 2.99 µM (active) and 3.32 µM (active) | 2.35 µM (active) |  | 13.3 µM (active) |  |  | inactive |  |  | 872 nM (active) and 1.72 µM (active) |
| CCC(=O)O[C@]1(C(=O)CCl)[C@@H](C)C[C@H]2[C@@H]3CCC4=CC(=O)C=C[C@]4(C)[C@@]3(F)[C@@H](O)C[C@@]21C | inactive | inactive |  | inactive |  | inactive | inactive | inactive | inactive |  |
| COc1ccc2cc3[n+](cc2c1OC)CCc1cc2c(cc1-3)OCO2 | 15 µM (active) and 18.7 µM (active) | 10.6 µM (active) and 16.6 µM (active) | 3.09 µM (active) and 4.32 µM (active) |  |  | 26.6 µM (active) | inactive | inactive |  | 4.37 µM (active) and 7.69 µM (active) |
| CCCOc1ccc(C(=O)OCCN(CC)CC)cc1N | inactive | inactive |  | inactive | inactive |  | inactive | inactive | inactive | inactive |
| Cc1ccnc2c1NC(=O)c1cccnc1N2C1CC1 | inactive | inactive |  | inactive | inactive | inactive | inactive | inactive | inactive | inactive |
| COc1cc([C@@H]2c3cc4c(cc3[C@H](O)[C@H]3COC(=O)[C@H]23)OCO4)cc(OC)c1OC | 0.0596 µM (active) | 7.5 nM (active) and 1 nM (active) |  | inactive | inactive |  | inactive | inactive | inactive | 30.9 nM (active) and 1 nM (active) |
| CNS(=O)(=O)Cc1ccc2[nH]cc(CCN(C)C)c2c1 | inactive | inactive |  | inactive |  | inactive | inactive | inactive | inactive | inactive |
| CC(=O)Oc1ccccc1C(=O)Nc1ncc([N+](=O)[O-])s1 | 42.9 µM (active) and 21.1 µM (active) | 27 µM (active) and 15 µM (active) |  | 42.9 µM (active) | 42.9 µM (active) and 23.7 µM (active) | inactive | inactive |  |  | 22.2 µM (active) |
| COCCCOc1cc(C[C@@H](C[C@H](N)[C@@H](O)C[C@H](C(=O)NCC(C)(C)C(N)=O)C(C)C)C(C)C)ccc1OC | inactive | inactive |  | inactive | inactive | inactive | inactive | inactive | inactive | inactive |
| O=C(NCC1CN(c2ccc(N3CCOCC3=O)cc2)C(=O)O1)c1ccc(Cl)s1 (stereo not given) | inactive | inactive |  | inactive | inactive |  | inactive | inactive | inactive | inactive |
| CNC(=O)c1cc(Oc2ccc(NC(=O)Nc3ccc(Cl)c(C(F)(F)F)c3)cc2)ccn1 | 4.69 µM (active) | 20.9 µM (active) |  | 18.7 µM (active) |  |  | inactive |  | 18.7 µM (active) | 15.3 µM (active) and 15.5 µM (active) |
| CCOc1cc(N)c(Cl)cc1C(=O)NCC1CN(Cc2ccc(F)cc2)CCO1 (stereo not given) | inactive | inactive |  | inactive |  | inactive | inactive | inactive | inactive | inactive |
| O=C(O)c1cccnc1 | inactive | inactive |  | inactive | inactive | inactive | inactive | inactive | inactive | inactive |
| Cc1ccc(S(=O)(=O)N[C@@H](Cc2ccccc2)C(=O)CCl)cc1 | 20.9 µM (active) | 16.6 µM (active) |  |  | 26.4 µM (active) | 29.6 µM (active) | inactive |  | 18.7 µM (active) | 19.3 µM (active) |
| Nc1nc(F)nc2c1ncn2[C@@H]1O[C@H](CO)[C@@H](O)[C@@H]1O | 0.372 µM (active) | 11.9 µM (active) and 469 nM (active) | 1.53 µM (active) |  | 0.833 µM (active) | 42.2 nM (active) and 590 nM (active) | inactive | inactive | 1.48 µM (active) | 55 nM (active) and 485 nM (active) |
| CCCCCCNC(=O)n1cc(F)c(=O)[nH]c1=O | 5.9 µM (active) | 7.5 µM (active) and 9.35 µM (active) |  | inactive |  | inactive | inactive | inactive | inactive | inactive |
| Oc1c(Cl)cc(Cl)c2cccnc12 | 2.66 µM (active) and 6.62 µM (active) | 5.96 µM (active) and 18.7 µM (active) | 27.6 µM (active) and 30.6 µM (active) |  | 5.31 µM (active) and 26.4 µM (active) | 6.68 µM (active) and 11.8 µM (active) | inactive |  | 23.5 µM (active) | 12.3 µM (active) and 27.3 µM (active) |
| CC1(C)[C@H](C(=O)O)N2C(=O)C[C@H]2S1(=O)=O | inactive | inactive |  | inactive | inactive | inactive | inactive | inactive | inactive | inactive |
| COc1cc(NCc2ccc3nc(N)nc(N)c3c2C)cc(OC)c1OC | 14.8 µM (active) | 16.6 µM (active) |  | inactive | 4.18 µM (active) and 119 nM (active) | inactive | inactive |  |  | 19.3 µM (active) |
| CCn1cc(C(=O)O)c(=O)c2cc(F)c(N3CCN(C)CC3)cc21 | inactive | inactive |  | inactive |  |  | inactive | inactive | inactive | inactive |

| Compound | Potency [1] | Potency [2] | Potency [3] | Potency [4] | Potency [5] | Potency [6] | Potency [7] | Potency [8] | Potency [9] | Potency [10] |
| --- | --- | --- | --- | --- | --- | --- | --- | --- | --- | --- |
| CCOC(=O)c1ccc(C#Cc2ccc3c(c2)C(C)(C)CCS3)nc1 | inactive |  | inactive | inactive |  | inactive | inactive | inactive | inactive | 777 nM (active) and 54.4 nM (active) |
| NC(=O)c1cccnc1 | inactive | inactive |  | inactive |  | inactive | inactive | inactive | inactive | inactive |
| Nc1nc(N)nc(-c2cc(Cl)ccc2Cl)n1 | inactive | inactive |  | inactive |  |  | inactive | inactive | inactive | inactive |
| CCN1CCCC1CNC(=O)c1cc(S(N)(=O)=O)ccc1OC (stereo not given) | inactive | inactive |  | inactive | inactive |  | inactive | inactive | inactive | inactive |
| CC(C)OC(=O)C(C(=O)OC(C)C)=C1SC=CS1 | inactive | inactive |  | inactive | inactive | inactive | inactive | inactive | inactive |  |
| COc1cc(NS(=O)(=O)c2ccc(N)cc2)nc(OC)n1 | inactive | inactive |  | inactive |  | inactive | inactive | inactive | inactive | inactive |
| O=C(O)CSCC(=O)NC1CCSC1=O (stereo not given) | inactive | inactive |  | inactive | inactive | inactive | inactive | inactive | inactive | inactive |
| NS(=O)(=O)c1cc2c(cc1Cl)NC(C(Cl)Cl)NS2(=O)=O (stereo not given) | inactive | inactive |  | inactive | inactive |  | inactive | inactive | inactive | inactive |
| CO[C@@H]1[C@@H](OC(N)=O)[C@@H](O)[C@H](Oc2ccc3c(O)c(NC(=O)c4ccc(O)c(CC=C(C)C)c4)c(=O)oc3c2C)OC1(C)C | inactive | inactive |  | inactive |  | inactive | inactive | inactive | inactive | inactive |
| CC(C)(C)C(=O)OCOP(=O)(COCCn1cnc2c(N)ncnc21)OCOC(=O)C(C)(C)C | 11.9 µM (active) and 18.7 µM (active) | 16.6 µM (active) |  | inactive | 23.5 µM (active) |  | inactive | inactive |  | 6.17 µM (active) and 30.6 µM (active) |
| COc1cccc(N(C)C(=S)Oc2ccc3c(c2)CCCC3)n1 | inactive | inactive |  | inactive |  | inactive | inactive | inactive | inactive | 24.3 µM (active) |
| CN(Cc1cc(Br)cc(Br)c1N)C1CCCCC1 | inactive | inactive | inactive | inactive | inactive | inactive | inactive | inactive | inactive |  |
| CC(C)(Sc1cc(C(C)(C)C)c(O)c(C(C)(C)C)c1)Sc1cc(C(C)(C)C)c(O)c(C(C)(C)C)c1 | inactive | inactive |  | inactive | inactive | inactive | inactive | inactive | inactive | inactive |
| Clc1ccccc1CN1CCc2sccc2C1 | inactive |  | 1.93 µM (active) | inactive | inactive | inactive | inactive | inactive | inactive |  |
| CC(=O)[C@H]1CC[C@H]2[C@@H]3CC=C4C[C@@H](O)CC[C@]4(C)[C@H]3CC[C@]12C | inactive | inactive | inactive | inactive | inactive | inactive | inactive | inactive | inactive |  |
| C[C@@H]1C[C@H]2[C@@H]3CCC4=CC(=O)C=C[C@]4(C)[C@@]3(Cl)[C@@H](O)C[C@]2(C)[C@@]1(OC(=O)c1ccco1)C(=O)CCl | 2.64 µM (active) | 10.5 µM (active) | 27.6 µM (active) and 9.68 µM (active) |  | 8.33 µM (active) | 23.5 µM (active) | inactive | inactive |  | 15.5 µM (active) and 15.3 µM (active) |
| O=NN(CCCl)C(=O)NC1CCCCC1 |  | inactive | inactive | inactive | inactive | inactive | inactive | inactive | inactive | inactive |
| CC(C)C[C@H](NC(=O)[C@H](CCc1ccccc1)NC(=O)CN1CCOCC1)C(=O)N[C@@H](Cc1ccccc1)C(=O)N[C@@H](CC(C)C)C(=O)[C@@]1(C)CO1 |  | 668 nM (active) and 132 nM (active) | 87.1 nM (active) and 137 nM (active) | 106 nM (active) and 264 nM (active) | 23.7 nM (active) and 41.8 nM (active) | 42.2 nM (active) and 59 nM (active) | 335 nM (active) and 264 nM (active) | 59.6 nM (active) and 296 nM (active) | 23.7 nM (active) and 46.9 nM (active) | 61.7 nM (active) and 109 nM (active) |
| Cc1c(-c2ccc(O)cc2)n(Cc2ccc(OCCN3CCCCCC3)cc2)c2ccc(O)cc12 | inactive |  |  | inactive | inactive |  | inactive | inactive | inactive |  |
| CC(=O)CC(c1ccccc1)c1c(O)c2ccccc2oc1=O (stereo not given) |  | inactive | inactive | inactive |  | inactive | inactive | inactive | inactive | inactive |
